Rows were chosen to be rich in hits. Some 19% of all compounds tested hit in one or more screens of this group.
RORgamma inh: qHTS for inhibitors of ROR gamma transcriptional activity | Nuclear receptor ROR-gamma (Mus musculus), P51450 | Drosophila S2 Gal4-RORgamma UAS-luciferase reporter, 20 h | Potency, µM (highest dose often 53.6 µM), for the others: at the top dose activity change, negative = inhibition, hits mostly inhibitors | actives 5.4% (n = 310,000); also: nearly all actives have a fitted effect of over 60% in size
Target sequence (P51450 whole entry, looked up, the tested form may be a part): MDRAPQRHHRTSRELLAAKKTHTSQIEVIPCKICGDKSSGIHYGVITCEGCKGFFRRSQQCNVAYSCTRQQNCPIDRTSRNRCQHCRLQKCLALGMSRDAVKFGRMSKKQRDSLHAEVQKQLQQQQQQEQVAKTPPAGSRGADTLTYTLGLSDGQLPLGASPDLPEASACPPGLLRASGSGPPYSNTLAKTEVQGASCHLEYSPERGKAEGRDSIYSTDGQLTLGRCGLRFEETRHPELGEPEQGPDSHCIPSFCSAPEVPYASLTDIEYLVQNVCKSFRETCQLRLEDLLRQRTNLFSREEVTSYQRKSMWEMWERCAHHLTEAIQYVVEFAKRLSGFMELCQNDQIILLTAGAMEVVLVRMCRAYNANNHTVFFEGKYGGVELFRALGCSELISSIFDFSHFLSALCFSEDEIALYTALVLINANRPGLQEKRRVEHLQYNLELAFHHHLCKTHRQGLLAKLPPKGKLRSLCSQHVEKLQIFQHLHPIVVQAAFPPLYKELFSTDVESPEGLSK
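Schneider cells (Drosophila), stable Gal4 DBD–ROR gamma + UAS-luc; 1 hr cmpd preincubation; Cu2+ induction 700 uM final; 20 hr ambient; luminescence.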
TDP1 inh: qHTS Assay for Inhibitors of Tyrosyl-DNA Phosphodiesterase (TDP1); AID 485290, 2010; Potency, µM (titrated, usually from 130 µM), for inactives: at the highest dose activity change, negative = inhibition, most hits filed as inhibitors; recombinant TDP1, AlphaScreen DNA substrate cleavage; actives 0.28% (n = 350,000); also: nearly all actives have a fitted effect of over 40% in size
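Here, a 5' biotin and 3' phosphotyrosine-FITC DNA oligonucleotide reports Tdp1 activity: intact substrate bridges AlphaScreen beads, while cleavage leaves a 3' phosphate and drops signal. All incubations at room temperature.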
Gal4-VP16 FLuc: VP16 counterscreen qHTS for inhibitors of ROR gamma transcriptional activity; Drosophila S2 Gal4-VP16 UAS-luciferase, luminescence, 20 h; Potency, µM (series often up to 53.6 µM), for the others: at the top dose activity, negative = inhibition, usual class: inhibitors; actives 3.5% (n = 310,000);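 also: Gal4-VP16 expression switched on by copper sulfate through the metallothionein promoter; nearly all actives have a fitted effect of over 50% in size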
DT40 TDP1 no CPT: qHTS for Inhibitors of human tyrosyl-DNA phosphodiesterase 1 (TDP1): qHTS in cells in absence of CPT; DT40 Tdp1-/- hTDP1 cells, no CPT, ATP luminescence, 48 h; Potency, µM (series often up to 46.2 µM), for the others: top-dose activity change, negative = growth inhibition, usual class: inhibitors; actives 15% (n = 420,000); also: nearly all actives have a fitted effect of over 55% in size
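No-CPT arm: Tdp1-/-;hTDP1 DT40 cells (400/well) plus compounds, incubated ≥48 hr at 37 °C. Readout CellTiter-Glo luminescence.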
DT40 TDP1 CPT: qHTS for Inhibitors of human tyrosyl-DNA phosphodiesterase 1 (TDP1): qHTS in cells in presence of CPT; chicken DT40 Tdp1-/-;hTDP1 cells + 20 nM CPT, ATP luminescence, 48 h; Potency, µM (top dose mostly 46.2 µM), for the others: at the highest dose activity change, negative = growth inhibition, hits mostly inhibitors; actives 12% (n = 420,000); also: nearly all actives have a fitted effect of over 55% in size
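Cell growth measured by CellTiter-Glo luminescence after a minimum 48 h, 37 C compound exposure with 20 nM CPT in Tdp1-knockout DT40 cells stably expressing hTDP1, seeded 400/well; qHTS titration format.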
The depositor's hits bear a star; u = inconclusive; x = no result shown; [ ] = remark or other dose. Calls follow the shape of the dose curve; as a rule, active = well fitted curve in the direction sought with a large enough effect; inconclusive = small, poorly fitted or top-dose-only effect, or another doubt; inactive = no such curve, though single readings can be large; an effect the other way counts as inactive or inconclusive. % is scaled to controls: 0 for no effect and ±100 for the full control effect; potency is read from the fitted curve at half-maximal effect.

SMILES	RORgamma inh	TDP1 inh	Gal4-VP16 FLuc	DT40 TDP1 no CPT	DT40 TDP1 CPT
COc1ccccc1NC(=O)c1ccc(-c2ccc(Br)cc2)o1	-4%	1%	0%	5.8µM*	7.3µM*
COc1cc(S(=O)(=O)NCc2ccccc2)ccc1F	-1%	0%	-3%	-25%	-16%
COc1ccc(C(C(=O)NCC2CCCO2)N(Cc2cccs2)C(=O)c2snc(C(N)=O)c2N)cc1 (configuration not stated)	15%	x	20%	10µM*	16µM*
CC(NC(=O)CN(C)CC(=O)Nc1ccc(Cl)cc1)c1ccc(F)cc1 (configuration not stated)	x	-1%	x	18µM*	u
CC(=O)N1c2ccc(S(=O)(=O)NCCC(=O)Nc3ccc(OC(F)(F)F)cc3)cc2CC1C (configuration not stated)	-5%	1%	u	u	18µM*
CCc1ccc(CN2CCN(C(=O)c3cccc(OC)c3OC)CC2)cc1	2%	-5%	-3%	u	u
CC1=C(C)CC2(SC1)C(=O)N(c1ccccc1)N=C2N (configuration not stated)	28%	8%	5%	21µM*	7.3µM*
CCn1c(N)c(C(=O)COC(=O)CCc2nc3ccccc3c(=O)[nH]2)c(=O)[nH]c1=O	x	1%	x	11%	5%
CC(=O)N1c2ccc(C)cc2Sc2c1ccc1ccccc21	x	x	x	u	-17%
C=CCn1c(=N)n(CC(=O)c2ccccc2)c2ccccc21	-29%	x	u	u	u
COc1ccccc1NC(=O)c1c(Nc2ccccc2F)sc(C(=O)Nc2cccc(Cl)c2)c1N	u	9%	u	26µM*	u
Cc1ccn2cc(-c3ccc(C)c(NS(=O)(=O)c4ccc(Cl)cc4)c3)nc2c1	x	5%	x	21µM*	23µM*
Cc1ccc(C(=O)O[C@H](C(=O)O)[C@@H](OC(=O)c2ccc(C)cc2)C(=O)O)cc1 (tested in a mixture with another compound)	x	7%[56.1 µM]	x	x	x
O=c1[nH]c2ccc(NCc3ccc(F)cc3)cc2[nH]1	8%	10%	1%	u	9%
COC(=O)c1ccc(NC(=O)C2CCN(c3ncnc4c3nc3n4CCCCC3)CC2)cc1	x	7%	x	u	u
COc1cc(C#Cc2c(-c3cncn3C)n(C)c3ccc(-c4ccc(OC)c(OC)c4)cc23)cc(OC)c1	x	1%	x	u	u
COc1ccc2nc(N=Nc3ccc(O)c4ccccc34)sc2c1	1.6µM*	3%	5µM*	1.3µM*	1.3µM*
CCc1cc2c(N3CCCCC3)ncnc2s1	u	-7%	35µM*	u	u
CN(C)N(Cc1ccccc1)C(=O)C(O)(c1ccccc1)c1ccccc1	-1%	x	-6%	26µM*	u
COc1cc2nc(N3CCCCC3)nc(NC(C)C)c2cc1OC	x	x	x	u	5µM*
Cc1ccc(Nc2c([N+](=O)[O-])ccc3nonc23)c(C)c1	29%	x	9%	0%	22%
CCCn1c(CNC(=O)Cc2ccccc2)nc2ccccc21	5%[0.365 µM]	-3%	x	0%	-12%
COc1ccccc1N(C(=O)c1ccncc1)c1nc(-c2ccc([N+](=O)[O-])cc2)cs1	8%	8%	0%	16µM*	16µM*

Source: PubChem BioAssay (National Center for Advancing Translational Sciences (NCATS))
